Results from PubChem BioAssay AID485344 (National Center for Advancing Translational Sciences (NCATS), 2010).
Hit rate of the full screen: of about 340,000 compounds, about 6,900 (2%) were called active. The sample holds actives, similar compounds and a random draw of the others, so the mix is not that of the screen. No stated cut-off is given here; in the data, active means inhibition above about 30%; inactive means below that, where a call was filed.

biological target: D(2) dopamine receptor (Homo sapiens) (UniProt P14416); assay: HTS Assay for Allosteric Antagonists of the Human D2 Dopamine Receptor: Primary Screen for Antagonists; details: HEK293 TREx D2 cells, calcium flux, dopamine EC80; at 10 µM; stronger effect = higher value; further: 0% is about no effect
Summary of the method: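 Calcium mobilization kinetics were recorded at 1 s intervals in tetracycline-induced HEK293 T-REx D2 cells, first for 180 s after compound addition and then 180 s after EC80 dopamine.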

Sequence of D(2) dopamine receptor (Homo sapiens) (P14416 whole entry, looked up): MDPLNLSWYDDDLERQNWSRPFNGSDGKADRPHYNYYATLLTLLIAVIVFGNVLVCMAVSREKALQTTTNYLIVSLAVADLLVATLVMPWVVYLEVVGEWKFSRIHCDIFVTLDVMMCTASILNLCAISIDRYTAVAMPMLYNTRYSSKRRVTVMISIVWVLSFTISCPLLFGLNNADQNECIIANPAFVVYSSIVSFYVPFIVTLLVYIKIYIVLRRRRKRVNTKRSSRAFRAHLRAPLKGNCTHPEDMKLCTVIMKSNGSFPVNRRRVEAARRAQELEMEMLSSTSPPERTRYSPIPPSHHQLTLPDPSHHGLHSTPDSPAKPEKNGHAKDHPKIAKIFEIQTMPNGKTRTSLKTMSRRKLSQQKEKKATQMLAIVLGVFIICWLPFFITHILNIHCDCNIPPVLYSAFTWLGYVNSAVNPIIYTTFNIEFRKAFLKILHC

inhibition, active:
COc1ccc(CN2CCN(Cc3cn(C)nc3-c3ccccc3)CC2CCO)c(C)c1C (centres undefined) 33.2%
COc1ccccc1CC(=O)Nc1ccc(S(=O)(=O)N2CCCC2)cc1 39.2%
Cc1cccc(N2CCN(Cc3c(C)n(C)n(-c4ccccc4)c3=O)CC2)c1C 41.2%
CC1CN(CCCOc2ccccc2-c2ccccc2)CC(C)O1 (centres undefined) 49.7%
O=C(c1ccco1)N1CCN(Cc2cccc(C(F)(F)F)c2)CC1 77.1%
Cc1csc(NC(=S)Nc2cccc(Cl)c2)n1 32.1%
COC(=O)c1c(C)[nH]c(C(=O)/C=C/c2ccc(Cl)cc2)c1C 40.8%
CCN1CCN(c2nc(Nc3cccc(F)c3)nc(N)c2[N+](=O)[O-])CC1 73.4%
N#Cc1ccc(C(c2ccc(C#N)cc2)n2cncn2)cc1 48.6%
Clc1cccc(Cl)c1OCCOCCNCc1ccccc1 53%
O=C(c1ccc2c(c1)OCCO2)C1CCN(S(=O)(=O)c2cccc(F)c2)CC1 61.3%
O=C(CSc1ccccc1)Nc1cc(Cl)ccc1Oc1ccccc1 41.8%

inhibition, inactive:
CCOC(=O)N1CCN(c2c(NCCN3CCN(c4ccccc4F)CC3)c(=O)c2=O)CC1 -8.27%
CCN(CC)S(=O)(=O)c1ccc2[nH]c(=O)cc(C(=O)N(C)C3CCS(=O)(=O)C3)c2c1 (centres undefined) -4.37%
CN1C(C(=O)NCc2ccco2)CC2Cn3c(nc4ccccc43)C21 (centres undefined) 12.7%
COc1ccccc1C1=CC(=O)C[C@H](c2ccc(F)cc2)C1 4.4%
O=C1C=C(c2cccc(Cl)c2O)C[C@@H](c2ccc(F)cc2)C1 6%
CCN(c1ccccc1)S(=O)(=O)c1cccc(C(=O)NCc2ccccc2CN2CCOCC2)c1 -43%
O=C(CN1CCCCCC1)Nc1ccc(S(=O)(=O)N2CCCCC2)cc1 -6.5%
CCN(CC)CCCNC(=O)c1ccc2c(=O)n(Cc3ccc4c(c3)OCO4)c(=S)[nH]c2c1 16.5%
CCOc1ncccc1C(=O)OCC(=O)N1c2ccccc2CC1C (centres undefined) -9.6%
O=C(O)C1C2C=CC(C2)C1C(=O)NCc1ccccc1 (centres undefined) 3.26%
CC(=O)c1cc(C#N)c(SCC(=O)C(C)(C)C)nc1C -15%
CC(C)N(C(=O)Cn1cc(SCC(=O)N2CCCC2)c2ccccc21)C(C)C 13.5%
CC(=O)c1sc(N)nc1C 9.17%
CN1CCN(CCNC(=O)Nc2ccc([N+](=O)[O-])cc2)CC1 11.3%
O=C(COc1ccccc1O)NC1CCCC1 1.67%
O=C(NCC1CCCO1)c1cc2c(s1)CCCC2 (centres undefined) 24.5%
COC(=O)c1cccc(NC(=O)CN2CCC(NC(=O)c3cc(OC)c(OC)c(OC)c3)CC2)c1 -8.24%
CCCN(C(=O)c1nc2nccc(C)n2n1)c1c(N)n(Cc2ccccc2)c(=O)[nH]c1=O 13.1%
COC(=O)CNS(=O)(=O)c1ccc(OC)cc1 6.78%
Cc1cccc(OCC(=O)Nc2ccc(C(=O)O)cc2NC(=O)COc2cccc(C)c2)c1 -10.4%
O=C(Nc1ccc2c(c1)OCO2)C1CC1(Cl)Cl (centres undefined) 4.68%
O=C(c1cn(-c2ccccc2)nc1-c1cccnc1)N1CCN(S(=O)(=O)c2ccccc2F)CC1 17.6%
Cc1cc(C)n2nc(C(=O)Nc3cccc(S(=O)(=O)N4CCOCC4)c3)nc2n1 7.16%
O=C(CCCCn1c(=O)[nH]c2ccccc2c1=O)NCc1ccc2c(c1)OCO2 -1.23%
Cc1cc(C)cc(-c2nnc(SCC(=O)NC3CC3)o2)c1 5.88%
Fc1cccc(Cl)c1CSc1ccc(-c2ccco2)nn1 -10.9%
COc1ccc(Cc2nnc(NC(=O)c3ccc(OC)cc3OC)s2)cc1 2.14%
COc1ccc2oc(C(=O)OCC(=O)N(CC(C)C)c3c(N)n(Cc4ccccc4)c(=O)[nH]c3=O)c(C)c2c1 -27.2%
CCC1(C)NC(=O)N(CC(=O)N2CCN(c3cccc(Cl)c3)CC2)C1=O (centres undefined) 22.3%
O=C(CN1CCN(c2ccc(O)cc2)CC1)Nc1cc(S(=O)(=O)N2CCOCC2)ccc1Cl -10.8%
Cc1ccc(C(=O)NNC(=O)c2ccc3c(c2)OCCO3)cc1 20.3%
COCCNCCOCCOc1cccc(OC)c1 -3.27%
COc1cc(C2C(C#N)=C(C)NC3=C2C(=O)CC(C)(C)C3)ccc1O (centres undefined) -7.78%
CCOC(=O)c1c(C)[nH]c2c1-c1ccccc1C(=O)C2=O -2.67%
Cc1ccc(NC(=O)NC(=O)c2ccccc2)cc1F -2%
Cc1ccc(S(=O)(=O)N2CCN(C(=O)COC(=O)c3c(C)cc(C)cc3C)CC2)c(C)c1 -0.571%
O=C(C1CCC1)N1CCN(c2ccccc2)CC1 1.73%
NS(=O)(=O)c1ccc(NC(=O)COC(=O)c2cc3ccccc3oc2=O)cc1 -18.7%
O=C(CCS(=O)(=O)c1cccc2nsnc12)N1CCN(c2ccccc2F)CC1 -8.03%
Cc1cccc(OCC(O)CN2CCN(CCN3C(=O)c4cccc5cccc(c45)C3=O)CC2)c1C (centres undefined) -17.4%
CC(=O)c1c(C)[nH]c(C(=O)OCC(=O)Nc2c(C)cccc2C)c1C -33.4%
CC1CC(=O)Nc2ccccc2N1C(=O)COc1ccc2cc(Br)ccc2c1 (centres undefined) -5.97%
O=C(Nc1ccccn1)C1CCN(S(=O)(=O)c2ccc3c(c2)OCCO3)CC1 -2.31%
CC1CCCN(C(=O)c2cc(-c3ccco3)nc3ccccc23)C1 (centres undefined) -3.9%
Cc1ccc(S(=O)(=O)Oc2ccc(/C=N/NC(=O)c3ccncc3)cc2)cc1 -6.29%
O=C(Nc1cccc(C(F)(F)F)c1)c1ccc(N2CCNCC2)c([N+](=O)[O-])c1 8.47%
C#CCOCCOCCOCCNc1nc(N2CCN(C(=O)CCCCCCCCCCNC(=O)[C@H](CCCCN)n3cc(C)nn3)CC2)nc(N2CCN(C(=O)CCCCCCCCCCNC(=O)[C@H](CO)n3cc(CCCSC)nn3)CC2)n1 -18.3%
